MARV entry inh: inhibitors of Marburg virus binding or cell entry; Marburg virus pseudotyped entry inhibition, cell reporter; Potency, µM (highest dose often 37.8 µM), hits mostly inhibitors; 300,000 compounds, 1.8% hits; calls by dose curve; tested in HEK293 cells
Pf growth 96h: P. falciparum growth inhibition at 96 hour, primary screen for plastid delayed-death inhibitors | P. falciparum luciferase reporter growth, 96 h | Potency, µM (highest dose often 28.7 µM), actives largely listed as inhibitors | 320,000 compounds, 6.9% hits | AID 504834
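Compounds incubated with erythrocytes infected by luciferase-expressing P. falciparum (2% hematocrit, 0.05% parasitemia final) for 96 hours, 37 C in 5% CO2. Growth inhibition scored as decreased luciferase luminescence.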
Shiga toxin inh: inhibitors of Shiga toxin in Vero cells; inhibition, % at 38.7 µM; AID 2315; Vero cells, Shiga toxin protein synthesis inhibition reporter; 290,000 compounds, 9.2% hits; in the data active = inhibition mostly above about 28%, no sharp cut-off; inactive = mostly below about 43%
Pf growth 48h: inhibits P. falciparum growth in the first generation, 48 h | P. falciparum luciferase growth in erythrocytes, 48 h | Potency, µM (titrated, usually from 28.7 µM), most hits filed as inhibitors | 310,000 compounds, 5.9% hits
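A one-generation exposure of luciferase-tagged malaria parasites in RPMI 1640/Albumax erythrocyte culture, 37 C and 5% CO2. Inhibition is inferred from decreased luminescence after adding detection reagent.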
Cycloheximide cs: counter-screen hit for Shiga toxin inhibitors, cycloheximide. cell reporter, cycloheximide protein synthesis inhibition counterscreen. max response, %. 300,000 compounds, 12% hits. AID 2314; in the data active = max response mostly above about 13%, no sharp cut-off; inactive = mostly below about 14%; note: read at 38.3 µM for the half of the compounds with a filed dose
LASV entry inh: inhibitors of Lassa virus binding or cell entry; Potency, µM (titrated, usually from 37.9 µM), actives largely listed as inhibitors; Lassa virus pseudotype entry inhibition, cell reporter; 300,000 compounds, 1.2% hits; AID 540256; calls by dose curve; tested in HEK293 cells; note: nearly all actives have a fitted effect of over 50% in size
Numbers stand for hits; i = inactive; ? = inconclusive; nt = not tested or not shown; [ ] = dose if it differs, or a comment. Compounds with a hit are over-represented: about 19% of the library has one in this group of screens. Unless noted, calls come from the whole dose curve; as a rule, active = well fitted inhibition curve with a large enough effect; inconclusive = small, poorly fitted or top-dose-only effect, or another doubt; inactive = no such curve, though single readings can be large or run the other way.

SMILES	MARV entry inh	Pf growth 96h	Shiga toxin inh	Pf growth 48h	Cycloheximide cs	LASV entry inh
O=C(CO)N/N=C/c1cccc(Cl)c1Cl	i	?	i	i	i	i
O=C(Nc1nnc(CCc2ccccc2)s1)c1ccccc1	nt	?	46	i	14	nt
CCOC(=O)C1=C(O)CSC1=Nc1ccc(C)cc1	?	i	i	?	i	i
COCCCNC(=O)c1sc2ncnc(N3CCc4ccccc4C3)c2c1C	8.2µM	6.6µM	i	?	12	?
COC(=O)c1ccc2nc(-c3ccc(S(C)(=O)=O)cc3)cn2c1	?	i	i	i	59.5	i
Cc1ccc(OCCC(=O)Nc2ccccc2C(=O)N2CCCCC2)cc1	i	i	nt	i	nt	i
CN(c1cccc(NC(=O)CN(c2ccc(Cl)c(Cl)c2)S(=O)(=O)c2ccccc2)c1)S(C)(=O)=O	?	?	i	?	i	?
COc1ccc(CCN2C(=O)CC(Cc3ccccc3)C2=O)cc1OC (centres undefined)	nt	i	i	i	i	nt
Cc1cc(S(=O)(=O)Nc2ccc(C(=O)NCC(c3ccco3)N(C)C)cc2)ccc1F (centres undefined)	i	i	nt	?	nt	i
CC(=O)n1c(-c2ccccc2)c(-c2ccccc2)n(C)c1=O	i	nt	nt	nt	nt	i
Cc1cc(NC(=O)COc2cccc([N+](=O)[O-])c2)no1	nt	i	i	1.7µM	i	nt
Cc1nn(CC(=O)NCCc2ccc(Cl)cc2Cl)c(C)c1[N+](=O)[O-]	?	?	i	12µM	i	i
COc1ccc(/C=N\NC(=O)c2ccc([N+](=O)[O-])cc2)cc1COc1c(F)c(F)cc(F)c1F	nt	?	i	?	i	nt
Nc1ccc(C(=O)N/N=C\c2ccc(OC(=O)c3ccccc3Cl)cc2)cc1	nt	i	i	i	38	nt
Cc1nn(CC(=O)NCC2CCCO2)c(=O)c2ccccc12 (centres undefined)	i	i	i	i	i	i
COc1ccc(C2CC(c3ccc(OC)c(OC)c3)=NN2S(C)(=O)=O)cc1 (centres undefined)	nt	i	88	i	63	nt
O=C(NC(=S)Nc1ncccn1)c1ccc(F)cc1	?	i	69.9	i	48.6	i
COc1ccc(N2CCN(C(=O)C3CCCN(S(=O)(=O)c4cccc5cccnc45)C3)CC2)cc1 (centres undefined)	i	i	i	nt	i	nt
CCCNNC(=O)C(O)(c1ccccc1)c1ccccc1	?	10µM	i	i	i	i
CN(Cc1ccccc1)C(=O)c1ccc2c(c1)OCO2	i	?	i	i	15.0	i
CCOC(=O)C1=C(Cc2ccc(F)cc2)C(=O)c2ccccc2C1=O	?	8.28µM	i	nt	i	?
Cc1cc(C(=O)N/N=C/c2ccco2)n[nH]1	i	i	i	i	28.8	i
COc1ccc(-c2nc3ccccc3nc2-c2ccc(OC)c(OC)c2)cc1OC	nt	i	i	?	i	nt
O=C(NNc1ccccc1)c1ccc(Cl)c(Cl)c1	7.1µM	nt	nt	nt	nt	?
CCOc1ccc(N2CC(C(=O)N3CCCc4ccccc43)CC2=O)cc1 (centres undefined)	i	i	64.0	i	31.5	i
SMILES	MARV entry inh	Pf growth 96h	Shiga toxin inh	Pf growth 48h	Cycloheximide cs	LASV entry inh
COc1ccc(-c2nsc(SCC(=O)Nc3cc(C)on3)n2)cc1	i	?	i	5.9µM	i	i
CCOc1ccc(-n2c(C)c(C(=O)OC)c3cc(O)ccc32)cc1	i	?	i	?	i	i
COC(=O)/C=C1\SC(=Nc2ccc(OC)cc2)NC1=O	nt	i	i	i	i	nt
CNc1ncc(C(=O)C(C)(C)C)s1	i	?	i	i	i	i
Cc1cc(OC(=O)c2ccccc2Br)cc(=O)n1C	i	i	i	i	i	i
CC(/C=C/c1ccc(Cl)o1)=C\C(=O)O	i	1.47µM	i	i	i	i
CCOC(=O)C1(Cc2ccccc2C)CCCN(Cc2cn(C)nc2C)C1 (centres undefined)	nt	i	i	i	i	nt
CCc1nnc(NC(=O)CCC(=O)N2CCCC2)s1	i	i	i	i	i	i
O=[N+]([O-])c1ccc(N=NN(CCO)CCO)cc1	i	i	i	i	i	i
Cc1ccc(S(=O)(=O)NC(=O)c2cc(C)n(-c3ccccc3)c2C)cc1	i	i	i	i	i	nt
Cc1ccc(C)c(C(=O)COC(=O)c2n[nH]c3ccccc23)c1	i	nt	nt	nt	nt	?
Cc1cccc(C(=O)NC(=S)Nc2ccccc2C(F)(F)F)c1	?	i	i	i	i	i
Cc1ccc(N2C(=O)c3ccc(C(=O)O)cc3C2=O)cc1C	i	?	i	nt	i	i
O=C(NC1CCCC1)C1CCCN1C(=O)Nc1ccccc1 (centres undefined)	i	i[5.75 µM]	i	i	i	i
Cc1ccc2nc(N=C(N)N)nc(C)c2c1	?	i	i	?	i	i
O=C(Nc1ccc2c(c1)OCCO2)c1cccc(Cl)c1	?	?	nt	i	44	?
N#Cc1nc(-c2ccc(F)cc2)oc1N1CCCCC1	nt	i	i	i[0.00184 µM]	i	nt
CC(C)N(CCO)C(=O)CCc1nnc(CCCc2ccccc2)o1	?	i	63	i	39	i
Cc1ccc(N2C(=O)[C@@H]3[C@H](C2=O)[C@H]2C=CC=NN2[C@@H]3C(=O)Nc2ccccc2)cc1	i	?	i	?	16	i
COc1cccc2[nH]c3ccccc3c(=O)c12	nt	?	nt	?	i	nt
CCCCS(=O)(=O)Nc1ccc(C)cn1	i	i	i	i	i	i
CCOC(=O)c1c(C)nc2sc(C(=O)Nc3ccc(C(C)=O)cc3)c(N)c2c1-c1ccc(OC)cc1	2.8µM	i[5.75 µM]	i	?	i	?
CC(OC(=O)CCN=C1NS(=O)(=O)c2ccccc21)C(=O)Nc1ccc(F)cc1Cl (centres undefined)	i	i	nt	i	nt	i
CCC(=NCCCN(CC)CC)c1c(O)n(C2CCCCC2)c(=O)[nH]c1=O	i	i	i	i	i	i
Cc1cc(-c2nn(-c3ccccc3F)cc2CN2CCCC(CO)C2)c(C)s1 (centres undefined)	5.62µM	2.33µM	i	i	i	?
SMILES	MARV entry inh	Pf growth 96h	Shiga toxin inh	Pf growth 48h	Cycloheximide cs	LASV entry inh
C/C(=N\NC(=O)COc1ccc([N+](=O)[O-])cc1)c1ccco1	nt	i	nt	i	nt	nt
COCC1CCCN(Cc2cn(-c3ccccc3)nc2-c2ccc3c(c2)OCO3)C1 (centres undefined)	i	?	i	9.3µM	i	?
O=C(Nc1ccccn1)c1ccco1	?	i	i	i	45.2	i
Cc1cc(N)n2ncc(-c3ccccc3)c2n1	?	i	72	nt	58	i
CCOc1ccc2nc(NC(=O)C3CCN(c4cnccn4)CC3)sc2c1	?	i	i	9.3µM	i	i
Cc1cc(NC(=O)CSCC(=O)N(C)Cc2c(F)cccc2Cl)no1	i	?	nt	?	nt	i
COc1ccc(O)c(CN2CCC(n3nccc3NC(=O)C3CCCC3)CC2)c1	?	?	i	13µM	i	i
COc1cc(C(=O)Oc2ccccc2/C=N/NC(=O)c2ccc(Cl)cc2Cl)cc(OC)c1OC	?	?	26	6.6µM	23	?

Screening data as filed in PubChem.
